Test results from PubChem BioAssay (Tox21).
Inconclusive results are not listed. The source made the active and inactive calls. Unless noted, the call rests on the fitted dose curve; in most records, active means well fitted curve in the direction sought with a large enough effect in the repeat runs; inconclusive means weak or mixed curves; inactive means no such curve, though single readings can be large; an effect the other way counts as inactive or inconclusive.

Columns and labels:
[1] = qHTS assay to identify aromatase inhibitors - cell viability counter screen (AID 743084);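 further: cells stimulated with testosterone during compound exposure; nearly all actives have a fitted effect of over 55% in size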
[2] = qHTS assay to identify small molecule that activate the aryl hydrocarbon receptor (AhR) signaling pathway - cell viability counter screen (AID 743086);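 further: HepG2 liver cells carrying the AhR DRE luciferase reporter; series mostly up to about 70 µM; nearly all actives have a fitted effect of over 45% in size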
Method in brief: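 HepG2-AhR-luc (HG2L7.5c1) cells, 4000/well, were preincubated 5 h at 37C, exposed to compound in qHTS format for 24 hr at 37C, then given CellTiter-Fluor for 30 min; viability was read as fluorescence in the reporter wells.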

[3] = target: Peroxisome proliferator-activated receptor gamma (Homo sapiens) (UniProt P37231); experiment: qHTS assay to identify small molecule agonists of the peroxisome proliferator-activated receptor gamma (PPARg) signaling pathway (AID 743094; active means well fitted activation curve with a large enough effect in the signal ratio in the repeat runs, not every such curve was filed as active; the % refers to the signal ratio)
Method in brief: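 Reporter activation was scored by fluorescence of cleaved LiveBLAzer B/G substrate (1 h, room temperature) in PPARg-bla HEK293H cells previously treated 17 h at 37C with DMSO-dissolved compounds.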

[4] = target: Peroxisome proliferator-activated receptor gamma (Homo sapiens) (UniProt P37231); experiment: qHTS assay to identify small molecule antagonists of the peroxisome proliferator-activated receptor gamma (PPARg) signaling pathway (AID 743191; calls by dose curve; further: series mostly up to about 63 µM; nearly all actives have a fitted effect of over 30% in size)
Method in brief: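 GeneBLAzer PPARg UAS-bla HEK293H cells carrying a UAS-driven beta-lactamase reporter were plated at 3000 cells/well, preincubated 5 h at 37C, then given compound for 17 h at 37C; LiveBLAzer B/G FRET substrate was read after 1 h at room temperature.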

[5] = qHTS assay for small molecule agonists of the antioxidant response element (ARE) signaling pathway (AID 743202; active means well fitted activation curve with a large enough effect in the signal ratio in the repeat runs, not every such curve was filed as active; the % refers to the signal ratio)
Method in brief: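 Following a 16 h, 37 C exposure of reporter HepG2 cells (ARE-driven beta-lactamase, 2,000 cells/well) to compounds, FRET substrate was applied for 2 h at room temperature and fluorescence intensity recorded.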

[6] = qHTS assay for small molecule agonists of the antioxidant response element (ARE) signaling pathway - cell viability counter screen (AID 743203; calls by dose curve; further: nearly all actives have a fitted effect of over 55% in size)
Method in brief: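 Viability counter screen: stably transfected ARE-bla HepG2 line, 16 hrs compound exposure at 37C/5% CO2, ATP-based CellTiter-Glo luminescence measured in the reporter wells.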

[7] = qHTS assay for small molecule activators of the heat shock response signaling pathway (AID 743210; active means well fitted activation curve with a large enough effect in the signal ratio in the repeat runs, with a control signal flat, not every such curve was filed as active; the % refers to the signal ratio; further: series mostly up to about 63 µM)
Method in brief: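 Heat shock element–beta-lactamase HeLa reporter cells; qHTS with compounds for 5 h at 37 C; detection by FRET substrate fluorescence after 2.5 h at RT.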

[8] = qHTS assay to identify small molecule agonists of the peroxisome proliferator-activated receptor delta (PPARd) signaling pathway - cell viability counter screen (AID 743211); further: nearly all actives have a fitted effect of over 55% in size
Method in brief: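 Viability of GeneBLAzer PPARd UAS-bla HEK293H cells was assessed after 17 h compound incubation at 37C, using CellTiter-Glo reagent added after the reporter read and luminescence recorded 30 min later.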

[9] = target: Peroxisome proliferator-activated receptor delta (Homo sapiens) (UniProt Q03181); experiment: qHTS assay to identify small molecule agonists of the peroxisome proliferator-activated receptor delta (PPARd) signaling pathway (AID 743212; calls by dose curve)
Method in brief: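 Beta-lactamase reporter read by fluorescence (LiveBLAzer B/G FRET, 2 h, room temperature). Test agents, in DMSO, incubated at 37 C with PPARd-bla HEK293H cells.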

[10] = qHTS assay to identify small molecule antagonists of the peroxisome proliferator-activated receptor delta (PPARd) signaling pathway - cell viability counter screen (AID 743213); further: nearly all actives have a fitted effect of over 50% in size
Method in brief: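 HEK293H cells with the PPARd UAS-bla reporter, co-treated 17 h at 37 C with compounds and L165041 (300 nM final), were lysed with CellTiter-Glo. Luminescence indicated viable cell content.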

[11] = target: Bile acid receptor (Homo sapiens) (UniProt Q96RI1); experiment: qHTS assay to identify small molecule antagonists of the farnesoid-X-receptor (FXR) signaling pathway (AID 743217; active means well fitted inhibition curve with a large enough effect in the signal ratio in the repeat runs, not every such curve was filed as active; the % refers to the signal ratio)
Method in brief: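 Screen of the Tox21 10K library in quantitative HTS format using FXR-UAS-bla HEK 293T reporter cells. Agonist chenodeoxycholic acid, 50 uM final, added with compounds; 16 h incubation at 37 °C; beta-lactamase FRET fluorescence measured.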

[12] = qHTS assay to identify small molecule antagonists of the farnesoid-X-receptor (FXR) signaling pathway - cell viability counter screen (AID 743221; active means well fitted cell-killing curve with a large enough effect in the repeat runs, not every such curve was filed as active; further: nearly all actives have a fitted effect of over 50% in size)
Method in brief: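 Quantitative HTS of the Tox21 10K library run in parallel with the beta-lactamase reporter read. HEK 293T cells carrying a UAS-driven bla reporter got compound and 50 uM CDCA (final) for 16 h; ATP-based luminescence followed.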

[13] = target: Aryl hydrocarbon receptor (Homo sapiens) (UniProt P35869); experiment: qHTS assay to identify small molecule that activate the aryl hydrocarbon receptor (AhR) signaling pathway (AID 743085);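 further: HG2L7.5c1 human HepG2 liver cells with stably integrated DRE-driven firefly reporter; series mostly up to about 70 µM; nearly all actives have a fitted effect of over 15% in size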
Method in brief: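 Steps: seed HepG2-AhR-luc cells; allow 5 h at 37C; pin-transfer test compound or vehicle; incubate 24 h at 37C; add viability dye (30 min, 37C) and read fluorescence; add luciferase substrate (30 min, RT) and read luminescence.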

[14] = qHTS assay to identify small molecule antagonists of the peroxisome proliferator-activated receptor gamma (PPARg) signaling pathway - cell viability counter screen (AID 743194); further: nearly all actives have a fitted effect of over 55% in size
Method in brief: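 PPARg-UAS-bla HEK293H cells were plated, rested 5 h at 37 C, then treated with compounds plus rosiglitazone (50 nM final) for 17 h at 37 C; viability was then read by CellTiter-Glo luminescence after 30 min at room temperature.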

[15] = qHTS assay for small molecule activators of the heat shock response signaling pathway - cell viability counter screen (AID 743209); further: nearly all actives have a fitted effect of over 50% in size
Method in brief: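 Viability of HSE-bla HeLa cells is measured with CellTiter-Glo in the wells already used for the reporter read. Compound exposure lasts 5 h at 37 C, and luminescence is read after 30 min at room temperature.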

[16] = qHTS assay to identify small molecule agonists of the farnesoid-X-receptor (FXR) signaling pathway - cell viability counter screen (AID 743218); further: nearly all actives have a fitted effect of over 45% in size
Method in brief: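 Viability of FXR-bla HEK 293T cells is measured by ATP-based CellTiter-Glo luminescence following 16 h compound treatment at 37 C and a prior 2 h room-temperature beta-lactamase substrate step.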

[17] = target: Vitamin D3 receptor (Homo sapiens) (UniProt P11473); experiment: qHTS assay to identify small molecule agonists of the vitamin D receptor (VDR) signaling pathway (AID 743222; calls by dose curve)
Method in brief: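 Fluorescence from cleaved LiveBLAzer B/G FRET substrate served as readout. VDR-bla cells had been treated 16 h at 37C with test compounds in DMSO, following a 4 h settling period, and substrate was loaded for 2 h at RT.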

[18] = target: Vitamin D3 receptor (Homo sapiens) (UniProt P11473); experiment: qHTS assay to identify small molecule antagonists of the vitamin D receptor (VDR) signaling pathway (AID 743223; active means well fitted inhibition curve with a large enough effect in the signal ratio in the repeat runs, not every such curve was filed as active; the % refers to the signal ratio)
Method in brief: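 Fluorescence from LiveBLAzer B/G FRET substrate, read after 2 h at room temperature, reflects beta-lactamase reporter activity in VDR-bla cells treated 16 h at 37C with compounds and agonist 1alpha,25-dihydroxyvitamin D3 (3 nM final).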

[19] = target: Bile acid receptor (Homo sapiens) (UniProt Q96RI1); experiment: qHTS assay to identify small molecule agonists of the farnesoid-X-receptor (FXR) signaling pathway (AID 743220; active means well fitted activation curve with a large enough effect in the signal ratio in the repeat runs, not every such curve was filed as active; the % refers to the signal ratio)
Method in brief: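 FXR-UAS-bla HEK 293T cells carrying a UAS-driven beta-lactamase reporter were plated for 5 h at 37C/5% CO2, then exposed to DMSO-dissolved Tox21 10K compounds for 16 h at 37C. A LiveBLAzer B/G FRET substrate was loaded for 2 h at room temperature before fluorescence reading.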

[20] = target: Peroxisome proliferator-activated receptor delta (Homo sapiens) (UniProt Q03181); experiment: qHTS assay to identify small molecule antagonists of the peroxisome proliferator-activated receptor delta (PPARd) signaling pathway (AID 743215; active means well fitted inhibition curve with a large enough effect in the signal ratio in the repeat runs, not every such curve was filed as active; the % refers to the signal ratio;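 further: cells stimulated with agonist L165041 at 300 nM final during compound exposure; series mostly up to about 62 µM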)
Method in brief: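 Plated HEK293H PPARd-bla cells rested 5 h at 37 C and 5% CO2. Compound, then agonist L165041 at 300 nM final, was added; 17 h at 37 C followed. Substrate loading, 2 h room temperature, fluorescence measured.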

Measured: Potency

Peroxisome proliferator-activated receptor gamma (Homo sapiens), sequence (P37231 whole entry, looked up): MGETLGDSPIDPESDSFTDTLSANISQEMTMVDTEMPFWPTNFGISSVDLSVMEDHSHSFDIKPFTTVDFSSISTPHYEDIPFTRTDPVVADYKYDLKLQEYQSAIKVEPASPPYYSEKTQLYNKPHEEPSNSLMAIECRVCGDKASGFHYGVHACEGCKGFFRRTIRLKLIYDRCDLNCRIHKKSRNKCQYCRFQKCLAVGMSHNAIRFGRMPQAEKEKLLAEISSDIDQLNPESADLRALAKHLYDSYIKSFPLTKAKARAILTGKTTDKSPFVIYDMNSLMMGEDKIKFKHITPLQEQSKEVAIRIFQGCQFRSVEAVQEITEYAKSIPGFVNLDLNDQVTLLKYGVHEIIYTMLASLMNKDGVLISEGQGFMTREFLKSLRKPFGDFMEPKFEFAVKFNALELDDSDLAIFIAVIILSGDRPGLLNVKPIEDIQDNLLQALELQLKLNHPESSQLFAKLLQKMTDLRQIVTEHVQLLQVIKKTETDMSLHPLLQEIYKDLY
Bile acid receptor (Homo sapiens), sequence (Q96RI1 whole entry, looked up): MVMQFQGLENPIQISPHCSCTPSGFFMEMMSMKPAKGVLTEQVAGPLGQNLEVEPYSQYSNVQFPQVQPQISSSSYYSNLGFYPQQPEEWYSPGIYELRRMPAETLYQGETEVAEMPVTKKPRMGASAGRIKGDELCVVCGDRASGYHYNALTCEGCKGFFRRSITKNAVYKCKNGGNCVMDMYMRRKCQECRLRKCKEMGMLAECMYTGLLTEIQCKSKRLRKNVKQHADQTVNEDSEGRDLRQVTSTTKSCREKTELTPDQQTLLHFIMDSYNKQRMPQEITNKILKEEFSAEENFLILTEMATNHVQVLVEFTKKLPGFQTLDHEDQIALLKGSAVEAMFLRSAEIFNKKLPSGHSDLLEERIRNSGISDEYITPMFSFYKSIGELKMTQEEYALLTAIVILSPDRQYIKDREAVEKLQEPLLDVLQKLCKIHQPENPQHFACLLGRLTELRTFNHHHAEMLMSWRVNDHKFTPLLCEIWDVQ
Vitamin D3 receptor (Homo sapiens), sequence (P11473 whole entry, looked up): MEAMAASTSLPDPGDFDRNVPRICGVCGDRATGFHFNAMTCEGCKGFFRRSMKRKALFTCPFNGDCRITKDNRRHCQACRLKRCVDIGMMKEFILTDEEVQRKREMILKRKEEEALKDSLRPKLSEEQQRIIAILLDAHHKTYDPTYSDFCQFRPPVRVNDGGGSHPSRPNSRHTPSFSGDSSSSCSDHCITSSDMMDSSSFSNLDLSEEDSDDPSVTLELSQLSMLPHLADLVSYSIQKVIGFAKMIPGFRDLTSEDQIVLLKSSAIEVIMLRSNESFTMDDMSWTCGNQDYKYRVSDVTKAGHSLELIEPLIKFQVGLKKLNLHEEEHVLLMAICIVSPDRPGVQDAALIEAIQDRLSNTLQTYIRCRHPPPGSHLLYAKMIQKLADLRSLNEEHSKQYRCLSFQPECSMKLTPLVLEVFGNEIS
Aryl hydrocarbon receptor (Homo sapiens), sequence (P35869 whole entry, looked up): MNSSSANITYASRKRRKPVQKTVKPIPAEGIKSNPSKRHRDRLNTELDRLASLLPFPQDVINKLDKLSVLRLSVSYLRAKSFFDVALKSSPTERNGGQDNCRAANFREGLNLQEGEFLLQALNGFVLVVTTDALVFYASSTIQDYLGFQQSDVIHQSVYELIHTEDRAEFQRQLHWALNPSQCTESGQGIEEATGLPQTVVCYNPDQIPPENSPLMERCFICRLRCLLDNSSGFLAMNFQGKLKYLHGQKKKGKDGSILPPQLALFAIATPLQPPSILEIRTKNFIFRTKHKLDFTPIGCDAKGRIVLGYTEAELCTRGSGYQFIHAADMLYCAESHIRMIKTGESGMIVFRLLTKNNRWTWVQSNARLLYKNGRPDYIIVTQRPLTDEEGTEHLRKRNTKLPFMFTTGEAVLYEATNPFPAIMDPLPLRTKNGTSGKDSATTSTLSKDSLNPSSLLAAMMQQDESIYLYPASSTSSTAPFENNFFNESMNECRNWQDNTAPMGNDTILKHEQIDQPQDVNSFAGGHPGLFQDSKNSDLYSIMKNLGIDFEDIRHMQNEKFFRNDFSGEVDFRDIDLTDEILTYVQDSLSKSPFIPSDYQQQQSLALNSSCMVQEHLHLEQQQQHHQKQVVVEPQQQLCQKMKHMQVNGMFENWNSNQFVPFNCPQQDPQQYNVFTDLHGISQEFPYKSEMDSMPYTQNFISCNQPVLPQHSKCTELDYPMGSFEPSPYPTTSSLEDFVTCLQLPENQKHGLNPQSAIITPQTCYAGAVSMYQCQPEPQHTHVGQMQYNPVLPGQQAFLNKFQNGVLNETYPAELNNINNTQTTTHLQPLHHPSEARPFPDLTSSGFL
Peroxisome proliferator-activated receptor delta (Homo sapiens), sequence (Q03181 whole entry, looked up): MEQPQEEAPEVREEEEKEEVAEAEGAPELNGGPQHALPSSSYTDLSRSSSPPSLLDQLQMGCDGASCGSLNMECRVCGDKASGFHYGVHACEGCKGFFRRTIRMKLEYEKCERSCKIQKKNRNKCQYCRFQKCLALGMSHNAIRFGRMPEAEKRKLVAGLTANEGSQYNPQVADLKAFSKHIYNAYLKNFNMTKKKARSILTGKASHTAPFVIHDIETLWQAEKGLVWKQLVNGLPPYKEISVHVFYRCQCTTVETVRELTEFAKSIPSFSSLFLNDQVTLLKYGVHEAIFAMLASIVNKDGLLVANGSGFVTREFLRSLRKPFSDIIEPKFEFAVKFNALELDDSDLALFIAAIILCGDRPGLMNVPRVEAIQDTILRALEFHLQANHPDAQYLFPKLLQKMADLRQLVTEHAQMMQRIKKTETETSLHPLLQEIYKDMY

CNCc1ccccc1
not listed: [13] | [14] | [15] | [16] | [17] | [18] | [19] | [20]
inactive: all other assays above

C[C@@H]1C[C@H]2[C@@H]3C[C@H](F)C4=CC(=O)C=C[C@]4(C)[C@@]3(F)[C@@H](O)C[C@]2(C)[C@@]1(O)C(=O)CO
not listed: [3] | [4] | [6] | [9] | [11] | [19] | [20]
inactive: all other assays above

CCCCCC1CCCC(=O)O1 (stereo not drawn)
not listed: [4] | [6] | [13] | [20]
inactive: all other assays above

O=[Si]=O
not listed: [11] | [13] | [16] | [19]
inactive: all other assays above

COc1ccc(NS(=O)(=O)c2ccc(N)cc2)nn1
not listed: [3] | [4] | [16] | [20]
inactive: all other assays above

C=CCOc1cc(Cl)ccc1C(=O)NCCN(CC)CC
not listed: [2] | [3] | [4] | [9] | [10] | [11] | [14] | [19]
inactive: all other assays above

COC(OC)C(C)c1ccccc1 (stereo not drawn)
not listed: [5] | [6] | [11] | [13] | [17] | [19]
inactive: all other assays above

CCCOC(=O)CCCCC(=O)OCCC
not listed: [3] | [4] | [11] | [18] | [19] | [20]
inactive: all other assays above

C[Si]1(C)N[Si](C)(C)N[Si](C)(C)N1
inactive: [1] | [2] | [3] | [5] | [6] | [15] | [7] | [10] | [16] | [12]
